Laboratory results from the supplement of paper PMC10338343.
± gives the standard deviation.

These sequences were tested on MILI (PIWIL2) piRISC loaded with L1MC piRNA (26 nt) (assay: pre-steady-state target cleavage rate (min^-1); guide: L1MC piRNA 5'p-UAACUAAAUACUAUGCAAGCUGUAGG; MIWI and MILI are mouse PIWI proteins and EfPiwi is from a freshwater sponge; tags in brackets are library labels; higher = faster piRNA-guided slicing of the target). Conditions: auxiliary factor: 500 nM mouse GTSF1.
Procedure, shortened: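 The pre-steady-state cleavage rate was obtained by Cleave-'n-Seq with a burst-and-steady-state fit. A transcribed, DNA-blocked target RNA library (0.1 nM) was mixed with 1 nM active affinity-purified piRISC carrying one synthetic guide, with or without 500 nM GTSF1 partner protein, in HEPES–potassium acetate buffer at 33 °C for 0–8 or 0–960 min. Uncleaved targets were sequenced and normalised to depth and to weakly complementary targets, with three trials pooled and k3 capped at 0.0001 min^-1.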

Sequence | pre-steady-state target cleavage rate
UCCUGGAUGUCCUUGCAUAGUAUUUUCAUA | 0.0192 ± 0.0081
UCCUGGAACAGCUUGCAUAGAAUUUACUUA | 0.0289 ± 0.011
UCCUGGAACAGCUUGCAAAGUAUUUUCAAA | 0.0111 ± 0.0049
UCCUGCUACAGCUUGCUUAGAAUUUAGUUA | 0.0543 ± 0.011
UCCUGGAUGAGCUUGCAUAGUAAUUACUUA | 0.00616 ± 0.004
UCCUGGAUGUCCAUGCAUAGUAUUUUGUUA | 0.00776 ± 0.0045
UCCUGGAUGUGCUUGCAUAGAAUUAAGUUA | 0.00431 ± 0.003
UCCUGGAUCAGCUUGCAUAGUAUUUGUUA | 0.145 ± 0.023
UCCUGGAUGUCGAUGCAUAGUAUUUAGAUUA | 0.0599 ± 0.016
UCCUGGAUGUCGAAGCAUAGUAUUUAGUAUA | 0.0394 ± 0.0091
UCCUGGAUCAGCUUGCAAUCUAUUUAGUAA | 0.0108 ± 0.0043
UCCUGGAUGUCGAAUCAUAGUAUUUAGUUA | 0.00554 ± 0.0026
UCCUGCUACUCCUUGCAUAGUAUUUUCAAA | 0.0369 ± 0.013
UCCUGCUAGAGCUUGCAUAGUAUUUUCAAA | 0.0124 ± 0.0058
UCCUGGAACACGUUGCAUAGUAUUUUCAAA | 0.0973 ± 0.026
UCCUCCUACAGCUUGCAAUCUAUUUUCAAA | 0.0216 ± 0.0095
UCCUGGAUGUGCUUGCAUAGUAUUUACUUA | 0.0325 ± 0.0094
UCCUGGAUGUCGAUGAAUAGUAUUUAGUUA | 0.00887 ± 0.0033

Sequence | pre-steady-state target cleavage rate
UCCUGGAUGAGCUUGGAUACUAUUUAGUUA | 0.00767 ± 0.0035
UCCUGGUACAGCUUGCAUAGUAUAAUCAAA | 0.0264 ± 0.0091
UCCUGGAUGUCGAUGCAUAGUAUUUAUUUA | 0.0578 ± 0.015
UCCUGGAUGUCGAACGUAUGUAUUUAGUAUA | < 0.0001
UCCUGGAUCAGCUUGCUUAGUAUUUUCAAA | 0.0126 ± 0.0057
UCCUGGAACAGCUUGCUAAGUAUUUAGAAA | 0.0282 ± 0.01
UCCUGGAUGUCCUUGCAUACUAUUUACUUA | 0.0119 ± 0.0046
UCCUCCUACAGCUUGGUUAGUAUUUACAAA | 0.0445 ± 0.012
UCCUGGAUCACCUUGCAUAGUAUAUAGUUA | 0.227 ± 0.041
UCCUGGAUGUCGAUGCAUAGUAUUUAUUA | 0.00695 ± 0.0047
UCCUGGAUCAGCUUGCAAAGUAUUUUCAAA | 0.00923 ± 0.0045
UCCUGGAUGUGCUUGCAUUGUAUUUACUUA | 0.0239 ± 0.0082
UCCUGGAUCAGCUUGCAUAGUUUUUUCAAA | 0.00833 ± 0.0048
UCCUGGAUGAGCUUGCAUUCUAUUUAGUUA | 0.0348 ± 0.0092
UCCUGGAUGUCGAACCAUAGAAUUUAGUUA | < 0.0001
UCCUGGAUCAGCUUGCAUAGUUUUAGUUA | 0.00374 ± 0.0036
UCCUGGUACAGCUUGCAUAGUUUUUACUUA | 0.0154 ± 0.008

Same assay, conditions: auxiliary factor: none (no GTSF1)

Sequence | pre-steady-state target cleavage rate
UCCUGGAUGUCGAACGUUAGUAUAUAGUUA | < 0.0001
UCCUGGAUGUCCAACCAUAGUAUUUAGUAA | < 0.0001
UCCUGGAUGUCGAACGUAUGUAUAAAGUUA | < 0.0001
UCCUGGAUGUCCUUGCAAAGAAUUUAGUUA | 0.00283 ± 0.0026
UCCUGGAUGUCGAACGUGAGUAUUUAGUUA | < 0.0001
